# IL2 activator: IL-2 activation. IL-2 activation reporter assay, cell-based qHTS; stimulated with anti-CD3/CD4/CD28 beads; in transgenic mouse T cells. activation, % (series mostly up to about 46 µM). AID 652025. hit rate 0.065% among 360,000; in the data active means activation above about 50%; inconclusive means mostly about 30% to 49%; further: 0% is about no effect
#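 Readout is EGFP and DsRed signal by fluorescent plate cytometry after 18 h at 37 degrees C. Transgenic mouse T cells (750/well) received compound for 60 min before bead stimulation (anti-CD3, anti-CD4, anti-CD28); memory T cells served as non-tolerant control.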
# TCR activator: activators of T cell receptors | primary human leukocytes, anti-CD3, IL-2 HTRF, 48 h | Potency, µM (highest dose often 9.22 µM), for the others: top-dose activation of IL-2 secretion, usual class: activators | 330,000 tested, under 10 active | AID 504894; further: % of control where 0% means no effect
#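 Human primary leukocytes + a-CD3 beads + cpd, 48 hr; IL-2 in supernatant by HTRF (ex 320nm / em 665nm). No co-stimulatory signal supplied.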
# uPA surface inh: cell surface uPA generation inhibition; cell surface uPA generation assay, qHTS; Potency, µM (top dose mostly 38.3 µM), without a hit: top-dose activity change, negative = inhibition, actives largely listed as inhibitors; hit rate 0.31% among 330,000; AID 540303; active means well fitted inhibition curve with a large enough effect; inconclusive means small, poorly fitted or top-dose-only effect; inactive means no such curve, though single readings can be large or run the other way; tested in mouse RAW 264.7 cells; further: potency means the concentration at half of the fitted maximal effect; on the % scale 0 is the no-effect control and ±100 the full control effect; nearly all actives have a fitted effect of over 55% in size
# p53 reactivator: mutant p53 re-activation in reporter cells. H1299 p53-A138V BP100-luciferase reporter, luminescence, 24 h. Potency, µM (highest dose often 92.2 µM), without a hit: at the highest dose activity change, positive = activation, usual class: activators. hit rate 0.063% among 320,000. AID 504706; further: potency means the concentration at half of the fitted maximal effect; % of control where 0% means no effect; nearly all actives have a fitted effect of over 45% in size
#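 p53-null H1299 cells stably carrying temperature-sensitive p53-A138V and a BP100-luciferase reporter were pinned with compounds (4-point, 1:5 series) and held 24 hrs at 37 deg C. Luminescence was read 10 min after detection reagent.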
# BRCA1 expr act: activators of BRCA1 expression | MCF7-BRCA1-FFLuc reporter, luminescence, 48 h; response scale: scaled: vehicle 0%, 10 µM genistein 100% | Potency, µM (highest dose often 46.1 µM), without a hit: at the highest dose activation, most hits filed as activators | hit rate 1.1% among 380,000 | AID 624202; further: potency means the concentration at half of the fitted maximal effect; nearly all actives have a fitted effect of over 80% in size
#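 Luminescence from a BRCA1-driven firefly luciferase in MCF7 cells was the read-out, taken 15 min after substrate addition following 48 h compound exposure at 37 °C. Data were normalized to a 10 microM genistein control and DMSO vehicle.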
# * hit, by the source's call; ? = inconclusive; nt = not tested or not shown; [ ] = dose if it differs, or a comment. In the library only some 1.4% were active in any assay of this set; here they are far more common. Unless noted, the call rests on the fitted dose curve; in most records, active means well fitted curve in the direction sought with a large enough effect; inconclusive means small, poorly fitted or top-dose-only effect, or another doubt; inactive means no such curve, though single readings can be large; an effect the other way counts as inactive or inconclusive.
SMILES,IL2 activator,TCR activator,uPA surface inh,p53 reactivator,BRCA1 expr act
c1ccc(NC2=Nc3ccccc3CS2)cc1,-1,-1%,3%,?,3.5µM*
CCOc1ccc(CC(=O)Nc2c(C(=O)c3ccc(F)cc3)oc3ccc(Cl)cc23)cc1OCC,nt,nt,nt,nt,12%
COc1ccc(NC(=O)c2cnc[nH]2)cc1,nt,nt,nt,nt,0%
CCN(C(=O)c1cc2c(=O)oc3ccccc3c2s1)c1ccc(C)c(C)c1,nt,nt,nt,nt,10%
COc1ccc(Nc2nc3ccccc3n2C)cc1,0,nt,-2%,nt,5.6µM*
O=C(NCCCc1ccccc1)c1cccc(Br)c1,1,18%,4%,nt,13µM*
Cc1ccc2[nH]c(C)c(/C=C/c3cc[n+](C)cc3)c2c1,159*,1%,-8%,-1%,-50%
CCOc1ccc(CCNC(=O)CN2C(=O)COc3ccc(S(=O)(=O)N4CCC(C)CC4)cc32)cc1,nt,nt,nt,nt,-30%
Cc1ccc(-c2noc(C3CCCCC3)n2)cc1,0,1%,9%,?,10µM*
O=C(c1ccc2ccccc2c1)N1CCOCC1,0,-1%,0%,7%,10%
O=C(Nc1ccc(Cl)c(Cl)c1)c1ccc(Cl)c(Cl)c1,-1,4%,6%,?,29%
O=C(CNC(=O)c1ccc(Cl)cc1)c1ccccc1,-1,5%,-3%,nt,?
COc1ccc(C(=O)Nc2cc(-c3cccc(C)c3)nn2-c2ccccc2)cc1,nt,nt,nt,nt,2%
CCCC(=O)Nc1ccc(C(=O)COC(=O)C2CC2C)cc1 (centres undefined),2,3%,1%,34%,11µM*
CCCCOc1ccc(C(=S)N2CCC(C(N)=O)CC2)cc1,0,8%,-3%,-1%,4µM*
Cn1c(SCC(=O)NC2CC2)nnc1-c1cccs1,-2,7%,-5%,35µM*,26%
O=C(N/N=C/c1ccc([N+](=O)[O-])s1)C(O)c1ccccc1 (centres undefined),2,9%[46.1 µM],10µM*,?,-82%
COC(=O)c1cccc(CN2C(=O)C(C)Sc3cc(Cl)ccc32)c1 (centres undefined),-1,nt,nt,nt,5µM*
CCOc1ccc(NC2=CC(=O)C(=O)c3ccccc32)cc1,-4,-3%,-12%,nt,-86%
CC(=O)N1CCc2c(sc3c2c(=O)n(-c2ccc(C)cc2)c(=O)n3Cc2ccccc2C)C1,nt,nt,nt,nt,0%
Cc1ccc(C(=O)c2coc3c2C(=O)C(=O)c2ccccc2-3)cc1,0,1%,-14%,2%,18µM*
Cc1ccc(C2CC(=O)c3cnc(NC(=O)c4ccco4)nc3C2)cc1 (centres undefined),2,1%,-4%,-1%,21%
c1ccc(CNc2nc3ccccc3c3nc(-c4ccccc4)nn23)cc1,nt,nt,nt,nt,-28%
C=CCn1c(N)c(C(=O)NCCC2=CCCCC2)sc1=S,-1,nt,-4%,25%,13µM*
O=C(Nc1nccs1)c1cncc(Br)c1,0,3%,-4%,20%,3.5µM*
SMILES,IL2 activator,TCR activator,uPA surface inh,p53 reactivator,BRCA1 expr act
O=C(N/N=C/C(Cl)=C/c1ccccc1)c1cnccn1,0,0%[46.1 µM],-9%,?,33%
CCOC(=O)/C(C#N)=C\C=C1C=CN(C)C=C1,6,10%,-10%,10%,4µM*
CCCN(c1ccccc1F)S(=O)(=O)c1ccc2c(c1)C(C)(C)C(=O)N2C,nt,nt,nt,nt,-2%
COc1cc(-c2noc(C)c2C#Cc2ccccn2)cc(OC)c1OC,-1,-4%,0.35µM*,15%,-27%
CC(C)(C)OC(=O)N1CCC(c2nnc(SCc3cccc(Cl)c3)o2)CC1,nt,nt,nt,nt,0%
Cc1ccc(C(=O)OCC(=O)N(C)c2ccccc2)c(C)c1,-1,-8%,1%,-5%,12%
CCCc1cc(=O)n2[nH]c(-c3ccc(C)cc3)cc2n1,0,2%,-8%,?,1.4µM*
O=C(CSc1ccccn1)Nc1ccc2c(c1)OCO2,-1,5%,1%,13%,72%
COc1ccc2oc(C(=O)N(C)CCOc3ccccc3)c(C)c2c1,-1,-1%,11%,3%,11µM*
